About 83,000 compounds went through this panel and 20% of them were active in at least one assay; those are over-represented in the sample as a whole.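 Cells were grown in 96-well plates and exposed to the test compound at a single concentration for 48 hours; results are reported as percent growth, with values below 10 considered active.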 Unmarked numbers belong to inactive results. Activity calls are given as the source filed them.
Columns and labels:
Assay in all cases: NCI-60 one-dose screen, 48 h (100 = growth as untreated, 0 = no growth, -100 = all killed)
Details in all cases: 10 µM unless noted
HCT-15 colon = test system: HCT-15 colon
HT29 colon = test system: HT29 colon
SNB-75 CNS = test system: SNB-75 CNS
SNB-19 CNS = test system: SNB-19 CNS
U251 CNS = test system: U251 CNS
PC-3 prostate = test system: PC-3 prostate
SK-MEL-5 melanoma = test system: SK-MEL-5 melanoma
UACC-62 melanoma = test system: UACC-62 melanoma
LOX IMVI melanoma = test system: LOX IMVI melanoma
SK-MEL-28 melanoma = test system: SK-MEL-28 melanoma
SK-MEL-2 melanoma = test system: SK-MEL-2 melanoma
EKVX NSCLC = test system: EKVX NSCLC
SN12C renal = test system: SN12C renal
UO-31 renal = test system: UO-31 renal
TK-10 renal = test system: TK-10 renal
ACHN renal = test system: ACHN renal
CAKI-1 renal = test system: CAKI-1 renal
A498 renal = test system: A498 renal
CCRF-CEM leukemia = test system: CCRF-CEM leukemia
MOLT-4 leukemia = test system: MOLT-4 leukemia

Row | Structure (SMILES) | growth (HCT-15 colon) | growth (HT29 colon) | growth (SNB-75 CNS) | growth (SNB-19 CNS) | growth (U251 CNS) | growth (PC-3 prostate) | growth (SK-MEL-5 melanoma) | growth (UACC-62 melanoma) | growth (LOX IMVI melanoma) | growth (SK-MEL-28 melanoma) | growth (SK-MEL-2 melanoma) | growth (EKVX NSCLC) | growth (SN12C renal) | growth (UO-31 renal) | growth (TK-10 renal) | growth (ACHN renal) | growth (CAKI-1 renal) | growth (A498 renal) | growth (CCRF-CEM leukemia) | growth (MOLT-4 leukemia)
1 | C#CCC#CCN1CCC[C@H]1C(=O)NCC(=O)OC | 102% | 104% | 105% | 98.9% | 103% | 98.4% | 100% | 104% | 94.4% | 101% | 99.8% | 98.4% | 98.4% | 98.5% | 99.4% | 101% | 102% | 129% | 109% | 107%
2 | O=C(c1ccc(O)c(C(=O)N2Cc3ccc(OCCC[P+](c4ccccc4)(c4ccccc4)c4ccccc4)cc3C2)c1)N1Cc2cccc(F)c2C1 | 97.6% | 101% | 95.4% | 38.1% | 56.8% | 78.9% | 29.3% | 45.5% | 67.1% | 58% | 65.2% | 70.3% | 88.6% | 80.6% | 100% | 101% | 93.1% | 85.7% | 57.4% | 108%
3 | COc1ccc(/C=N/NC2=NC3C(S2)N(C)C(=O)N3C)cc1 (stereo not given) | 28.4% | 8.29% (active) | 8.09% (active) | 34.6% | 27.2% | 32.1% | 31.1% | 38.3% | 32.7% | 53.5% | 29.9% | 38.5% | 44.3% | 45% | 76.2% | 42.7% | 24% | -17.5% (active) | 15.5% | 20.3%
4 | Cc1ccc(NC(=S)NNC(=S)Nc2ccc(C)cc2)cc1 | 96.7% | 105% | 96.1% | 98.5% | 106% | 101% | 102% | 98.6% | 115% | 105% | 109% | 94.5% | 98.1% | 89.9% | 109% | 105% | 102% | 84.1% | 95.6% | 97.5%
5 | CN1CCN(Cc2ccc(NC(=O)c3cncc(C#Cc4cnc5ccc(NCCCO)nn45)c3)cc2C(F)(F)F)CC1 | 1.94% (active) | -2.42% (active) | -70.8% (active) | -0.64% (active) | -68% (active) | -19.2% (active) | -87% (active) | -14.1% (active) | -86.3% (active) | -21% (active) | -90.8% (active) | -3.09% (active) | 15.6% | -1.42% (active) | -28.7% (active) | 3.14% (active) | -1.99% (active) | -98.8% (active) | 6.66% (active) | 8.92% (active)
6 | N/C(=N\C(N)=N\c1nc2ccccc2s1)c1ccncc1Cl | 33% | 18.8% | 7.82% (active) | 38.2% | 31.8% | 29.5% | 39.2% | 28% | 41.3% | 58.3% | 35.3% | 52.7% | 35.8% | 34.6% | 129% | 37.7% | 37.5% | 65.3% | 10.7% | 23.9%
7 | Cc1ccc(-n2cc(/C=N/NC(=O)c3ccncc3)c(-c3ccc(S(C)(=O)=O)cc3)n2)cc1 | 37% | 76.6% | 95.7% | 89.9% | 97.5% | 81.5% | 94.5% | 76.9% | 74% | 93.4% | 97.7% | 95.2% | 89.4% | 80.4% | 118% | 98% | 90.2% | 88.2% | 84% | 70.4%
8 | NC(N)=Nc1ccc(Oc2cccc(Oc3ccc(Cl)c(C(F)(F)F)c3)c2)cn1 | -83.7% (active) | -68.4% (active) | 73.3% | -84.5% (active) | -82.2% (active) | -93.8% (active) | 14.3% | -77.5% (active) | -88.6% (active) | -29.4% (active) | -36.3% (active) | -7.2% (active) | -86.6% (active) | 49.7% | -27.1% (active) | -99.7% (active) | 9.01% (active) | 15.1% | -29.8% (active) | -48.7% (active)
9 | O=S(=O)(NCCCNc1nccc(-c2[nH]c(-c3ccccc3)nc2-c2ccc(Cl)c(O)c2)n1)c1cccc(F)c1 | 38.6% | 61.7% | 104% | 82.9% | 64.4% | 46.8% | 23.5% | 19.3% | 39.8% | 25.3% | 18.5% | 65.2% | 68.2% | 56.6% | 98.2% | 57.2% | 56.1% | 101% | 32.9% | 40.3%
10 | CCOc1ccc(C(=O)Nc2ncc(Cc3ccc(F)cc3)s2)cc1 | 14.7% | -18.2% (active) | 10.2% | 29.6% | 16% | 27.4% | 33.4% | 33% | 23.7% | 61.9% | -7.6% (active) | 41.3% | 36% | 41.9% | 57.9% | 37.6% | 38% | 13.9% | 17.3% | 18.7%
11 | COc1cc2c(cc1OC)C(Sc1ccc(C)cc1)c1c(nc(N)c(C#N)c1N)O2 (stereo not given) | -74.3% (active) | -21.2% (active) | 29% | -68.9% (active) | -69.9% (active) | -71.1% (active) | -94.6% (active) | -45% (active) | -90.5% (active) | -80.3% (active) | -20% (active) | -84.3% (active) | -64.3% (active) | -99.7% (active) | -63.6% (active) | -95.8% (active) | -62.9% (active) | -54.7% (active) | 2.14% (active) | -9.07% (active)
12 | O=C(Nc1cccc(C(F)(F)F)c1)c1cc(-c2ccc(F)cc2F)ccc1O | 8.57% (active) | 74.1% | -0.914% (active) | 11.4% | 10.4% | 7.15% (active) | -66% (active) | 2.01% (active) | 0.316% (active) | 24.6% | -12.6% (active) | 9.81% (active) | 2.11% (active) | -14.3% (active) | 12.6% | 5.71% (active) | -21% (active) | -38.5% (active) | 20.8% | 4.43% (active)
13 | COc1ccc(NC(=O)CSc2nnc(-c3ccc4nc(-c5ccc(OC)c(OC)c5)[nH]c4c3)o2)cc1OC | 108% | 105% | 100% | 113% | 112% | 102% | 88.3% | 92% | 98% | 97% | 103% | 107% | 100% | 73.5% | 117% | 94.2% | 94.7% | 93.3% | 86% | 86.6%
14 | COc1cc(/C=C/C(=O)c2ccc(NC(=O)CSc3nnc(-c4ccc(-c5nc6ccc(Cl)cc6[nH]5)cc4)o3)cc2)cc(OC)c1OC | 53.7% | 106% | 88.4% | 89% | 88.5% | 92.2% | 94.1% | 74.2% | 88.6% | 88.3% | 99.2% | 103% | 104% | 86% | 136% | 96.7% | 91.2% | 101% | 85.9% | 85%
15 | C=C(C=O)[C@@H]1CC[C@]2(C)[C@H](C(=O)C=C3[C@H]4C[C@](C)(C(=O)OC)CC[C@]4(C)CC[C@]32C)[C@@]1(C)CCC#N | -45.3% (active) | -5.25% (active) | 66.1% | 30.7% | 2.98% (active) | 11.2% | -88% (active) | -19% (active) | -83.2% (active) | -38.3% (active) | -22.3% (active) | 47.7% | 12.8% | -91.5% (active) | 48.9% | -12.5% (active) | 7.53% (active) | 115% | 10.2% | 0.0515% (active)

From PubChem BioAssay (NCI)
